Measured values as given in PubChem BioAssay AID1159580 (chemical genetic matrix, 2015).
Screen size: about 5,500 compounds; about 2,000 (36%) were called active. Inconclusive results (about 18%) are left out. Rule as the data show it: active = normalized growth mostly below about 0.91 (no sharp cut-off); inconclusive = no clear call, values can overlap the other calls; inactive = mostly above about 0.92. The list shows a part of the results.

Test: chemical genetic growth profiling, strain panel (AID 1159580);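 also: tested at 20 µM; growth read once vehicle control cultures reached saturation at 30 °C; 1 = growth at the plate median or of vehicle wells; lower values mean less growth of the strain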
Settings: S. cerevisiae deletion strains, growth OD

Measured: normalized growth

CC(SCc1ccccc1)C(=O)O (centres undefined)
inactive: locus YAL013W, strain DEP1, hits give low values 0.971 | locus YBR229C, strain ROT2, hits give low values 0.965 | locus YCL061C, strain MRC1, hits give low values 0.997 | locus YDL101C, strain DUN1, hits give low values 1 | locus YDL134C, strain PPH21, hits give low values 1 | locus YDR150W, strain NUM1, hits give low values 0.91 | locus YEL061C, strain CIN8, hits give low values 1.04 | locus YGR078C, strain PAC10, hits give low values 0.994 | locus YHR030C, strain SLT2, hits give low values 0.992 | locus YHR087W, strain rtc3, hits give low values 0.978 | locus YJL187C, strain SWE1, hits give low values 0.986 | locus YJR043C, strain POL32, hits give low values 0.981 | locus YJR075W, strain HOC1, hits give low values 0.965 | locus YKL190W, strain CNB1, hits give low values 1 | locus YLR039C, strain RIC1, hits give low values 1.02 | locus YLR058C, strain SHM2 (second series), hits give low values 0.988 | locus YLR085C, strain ARP6, hits give low values 1.01 | locus YLR262C, strain YPT6, hits give low values 1.02 | locus YML094W, strain GIM5, hits give low values 1.02 | locus YMR219W, strain ESC1, hits give low values 0.979 | locus YMR263W, strain SAP30, hits give low values 0.984 | locus YNL153C, strain GIM3, hits give low values 0.981 | locus YNL298W, strain CLA4 (second series), hits give low values 1.04 | locus YNL322C, strain KRE1, hits give low values 0.991 | locus YNR030W, strain Alg12, hits give low values 1 | locus YOL006C, strain TOP1, hits give low values 1.02 | locus YPL055C, strain LGE1, hits give low values 0.856 | locus YPL241C, strain CIN2, hits give low values 1 | locus YPR135W, strain CTF4, hits give low values 0.976
